Experiments:
[1] = molecular target: High affinity nerve growth factor receptor (Homo sapiens) (UniProt P04629); conditions: at 1 µM;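 also: each value is the mean percent inhibition of TRKA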
[2] = molecular target: BDNF/NT-3 growth factors receptor (Homo sapiens) (UniProt Q16620); conditions: at 0.1 µM
[3] = molecular target: BDNF/NT-3 growth factors receptor (Homo sapiens) (UniProt Q16620); conditions: at 1 µM
[4] = molecular target: NT-3 growth factor receptor (Homo sapiens) (UniProt Q16288); conditions: at 0.1 µM
Chain of NT-3 growth factor receptor (Homo sapiens) (Q16288 32-839 limits assumed): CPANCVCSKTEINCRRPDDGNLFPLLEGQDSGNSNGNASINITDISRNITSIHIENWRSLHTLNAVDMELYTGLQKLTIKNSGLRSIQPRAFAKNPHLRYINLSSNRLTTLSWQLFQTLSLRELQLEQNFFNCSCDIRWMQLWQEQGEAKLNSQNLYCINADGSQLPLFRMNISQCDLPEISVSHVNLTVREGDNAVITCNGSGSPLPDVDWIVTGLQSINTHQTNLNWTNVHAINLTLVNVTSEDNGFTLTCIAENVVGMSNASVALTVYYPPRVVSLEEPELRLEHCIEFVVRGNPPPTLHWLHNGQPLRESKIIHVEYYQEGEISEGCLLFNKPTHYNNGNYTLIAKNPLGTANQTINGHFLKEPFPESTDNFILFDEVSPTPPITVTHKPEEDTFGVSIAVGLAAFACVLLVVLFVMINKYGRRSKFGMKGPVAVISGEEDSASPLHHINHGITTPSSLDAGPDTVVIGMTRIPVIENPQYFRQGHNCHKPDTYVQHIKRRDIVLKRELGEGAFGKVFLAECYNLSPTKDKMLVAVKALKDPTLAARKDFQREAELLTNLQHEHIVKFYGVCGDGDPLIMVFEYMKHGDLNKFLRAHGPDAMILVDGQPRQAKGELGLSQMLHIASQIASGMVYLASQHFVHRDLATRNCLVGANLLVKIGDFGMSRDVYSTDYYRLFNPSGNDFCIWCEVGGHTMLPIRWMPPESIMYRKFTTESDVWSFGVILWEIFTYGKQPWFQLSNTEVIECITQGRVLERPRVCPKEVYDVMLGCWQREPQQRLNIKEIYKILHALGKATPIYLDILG

[5] = molecular target: NT-3 growth factor receptor (Homo sapiens) (UniProt Q16288); conditions: at 1 µM
[6] = molecular target: T1, Tyrosine-protein kinase TXK (Homo sapiens) (UniProt P42681); conditions: at 0.1 µM
T1 sequence (whole entry): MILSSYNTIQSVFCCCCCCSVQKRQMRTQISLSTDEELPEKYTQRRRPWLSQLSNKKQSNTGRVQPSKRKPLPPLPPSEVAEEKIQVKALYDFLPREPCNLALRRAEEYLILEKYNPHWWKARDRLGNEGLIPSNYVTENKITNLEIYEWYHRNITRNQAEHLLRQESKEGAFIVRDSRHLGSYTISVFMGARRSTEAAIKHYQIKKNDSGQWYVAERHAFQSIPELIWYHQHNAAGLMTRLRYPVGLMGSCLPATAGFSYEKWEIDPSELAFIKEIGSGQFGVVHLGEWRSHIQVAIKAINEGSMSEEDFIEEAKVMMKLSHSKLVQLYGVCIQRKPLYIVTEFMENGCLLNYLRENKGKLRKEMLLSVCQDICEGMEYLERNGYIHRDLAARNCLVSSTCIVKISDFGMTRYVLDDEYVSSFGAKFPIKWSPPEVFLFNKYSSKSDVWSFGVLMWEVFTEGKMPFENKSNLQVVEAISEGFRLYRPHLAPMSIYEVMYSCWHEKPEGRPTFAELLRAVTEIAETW

[7] = molecular target: T1, Tyrosine-protein kinase TXK (Homo sapiens); conditions: at 1 µM
[8] = molecular target: Non-receptor tyrosine-protein kinase TYK2 (Homo sapiens) (UniProt P29597); conditions: at 0.1 µM;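 also: each value is a mean of the inhibition readings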
Chain of Non-receptor tyrosine-protein kinase TYK2 (Homo sapiens) (P29597 whole entry): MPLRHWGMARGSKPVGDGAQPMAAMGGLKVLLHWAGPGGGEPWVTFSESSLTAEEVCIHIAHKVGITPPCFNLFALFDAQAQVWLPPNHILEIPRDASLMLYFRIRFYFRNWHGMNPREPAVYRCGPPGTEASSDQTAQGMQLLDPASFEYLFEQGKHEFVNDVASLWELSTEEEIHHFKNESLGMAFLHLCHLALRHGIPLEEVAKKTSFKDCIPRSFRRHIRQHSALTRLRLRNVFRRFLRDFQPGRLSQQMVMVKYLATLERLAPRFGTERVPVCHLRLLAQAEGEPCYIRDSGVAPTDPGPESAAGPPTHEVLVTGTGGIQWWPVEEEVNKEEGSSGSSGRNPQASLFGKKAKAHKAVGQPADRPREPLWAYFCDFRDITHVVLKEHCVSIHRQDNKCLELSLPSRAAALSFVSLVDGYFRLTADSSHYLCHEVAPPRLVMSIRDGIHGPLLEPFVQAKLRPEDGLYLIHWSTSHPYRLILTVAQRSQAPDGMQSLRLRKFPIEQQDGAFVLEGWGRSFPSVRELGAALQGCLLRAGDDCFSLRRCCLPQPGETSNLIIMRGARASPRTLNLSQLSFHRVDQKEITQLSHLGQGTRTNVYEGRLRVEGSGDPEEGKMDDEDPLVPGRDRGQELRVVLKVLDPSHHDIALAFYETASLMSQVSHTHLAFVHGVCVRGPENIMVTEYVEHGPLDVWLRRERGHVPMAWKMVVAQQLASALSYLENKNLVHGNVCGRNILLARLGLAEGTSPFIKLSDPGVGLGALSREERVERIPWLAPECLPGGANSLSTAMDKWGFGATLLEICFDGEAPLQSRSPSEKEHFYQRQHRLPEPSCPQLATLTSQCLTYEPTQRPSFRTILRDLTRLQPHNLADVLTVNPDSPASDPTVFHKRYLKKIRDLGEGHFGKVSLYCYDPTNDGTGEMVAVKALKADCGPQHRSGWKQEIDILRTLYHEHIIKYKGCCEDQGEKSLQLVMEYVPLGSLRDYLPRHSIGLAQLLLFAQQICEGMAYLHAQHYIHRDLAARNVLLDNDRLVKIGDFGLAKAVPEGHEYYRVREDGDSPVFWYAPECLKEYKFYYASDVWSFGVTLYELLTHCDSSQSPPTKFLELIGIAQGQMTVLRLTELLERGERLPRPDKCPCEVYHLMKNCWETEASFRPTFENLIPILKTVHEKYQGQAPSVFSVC

[9] = molecular target: T2, Dual specificity protein kinase TTK (Homo sapiens) (UniProt P33981); conditions: at 1 µM;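 also: reported figures are mean TTK inhibition at 1 µM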
T2 sequence (whole entry): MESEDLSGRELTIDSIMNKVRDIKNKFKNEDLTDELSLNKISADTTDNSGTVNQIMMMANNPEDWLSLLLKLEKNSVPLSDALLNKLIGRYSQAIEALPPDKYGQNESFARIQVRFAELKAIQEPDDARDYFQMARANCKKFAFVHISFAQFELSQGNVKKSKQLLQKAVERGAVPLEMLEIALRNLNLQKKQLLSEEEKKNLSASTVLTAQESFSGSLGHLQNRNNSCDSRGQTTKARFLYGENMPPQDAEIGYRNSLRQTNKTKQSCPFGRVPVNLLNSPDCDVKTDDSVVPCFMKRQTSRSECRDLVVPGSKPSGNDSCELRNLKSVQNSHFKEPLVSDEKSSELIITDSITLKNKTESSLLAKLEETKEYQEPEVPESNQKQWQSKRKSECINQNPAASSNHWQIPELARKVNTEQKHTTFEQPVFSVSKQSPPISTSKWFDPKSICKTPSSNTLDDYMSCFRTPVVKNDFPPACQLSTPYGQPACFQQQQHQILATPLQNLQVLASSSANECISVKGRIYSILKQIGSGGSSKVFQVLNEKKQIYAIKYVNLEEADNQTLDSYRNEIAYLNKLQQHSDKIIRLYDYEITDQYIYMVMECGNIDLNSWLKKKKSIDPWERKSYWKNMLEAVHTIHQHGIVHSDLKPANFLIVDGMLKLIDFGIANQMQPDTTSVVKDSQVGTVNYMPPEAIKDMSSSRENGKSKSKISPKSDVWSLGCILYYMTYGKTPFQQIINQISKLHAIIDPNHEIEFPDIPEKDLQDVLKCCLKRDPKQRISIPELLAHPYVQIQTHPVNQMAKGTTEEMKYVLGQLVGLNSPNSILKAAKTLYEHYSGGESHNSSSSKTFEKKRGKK

[10] = molecular target: T3, Aurora kinase A (Homo sapiens) (UniProt O14965); conditions: at 0.1 µM
T3 sequence (whole entry): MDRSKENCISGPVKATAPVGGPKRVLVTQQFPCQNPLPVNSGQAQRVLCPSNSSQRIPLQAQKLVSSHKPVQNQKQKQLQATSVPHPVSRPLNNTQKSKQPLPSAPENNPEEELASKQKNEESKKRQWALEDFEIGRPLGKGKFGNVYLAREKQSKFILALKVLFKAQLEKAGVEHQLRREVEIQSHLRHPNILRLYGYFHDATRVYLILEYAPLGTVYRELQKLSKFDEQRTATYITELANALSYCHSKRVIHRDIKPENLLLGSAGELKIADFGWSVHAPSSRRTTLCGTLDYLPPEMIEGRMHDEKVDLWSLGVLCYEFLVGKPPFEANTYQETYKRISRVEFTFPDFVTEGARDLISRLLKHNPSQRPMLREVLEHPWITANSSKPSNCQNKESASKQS

[11] = molecular target: T3, Aurora kinase A (Homo sapiens); conditions: at 1 µM
[12] = molecular target: Aurora kinase B (Homo sapiens) (UniProt Q96GD4); conditions: at 0.1 µM
Chain of Aurora kinase B (Homo sapiens) (Q96GD4 whole entry): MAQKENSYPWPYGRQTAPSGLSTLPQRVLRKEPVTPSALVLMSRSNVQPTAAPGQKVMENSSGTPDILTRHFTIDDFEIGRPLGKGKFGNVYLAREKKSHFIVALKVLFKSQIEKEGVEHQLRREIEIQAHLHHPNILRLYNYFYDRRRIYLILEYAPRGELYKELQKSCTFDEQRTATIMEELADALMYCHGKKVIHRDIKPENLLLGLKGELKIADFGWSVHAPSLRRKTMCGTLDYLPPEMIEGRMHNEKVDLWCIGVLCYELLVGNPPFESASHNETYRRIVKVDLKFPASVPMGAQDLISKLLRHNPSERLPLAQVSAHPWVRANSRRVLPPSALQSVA

[13] = molecular target: Aurora kinase B (Homo sapiens) (UniProt Q96GD4); conditions: at 1 µM
[14] = molecular target: T4, Aurora kinase C (Homo sapiens) (UniProt Q9UQB9); conditions: at 0.1 µM
T4 sequence (whole entry): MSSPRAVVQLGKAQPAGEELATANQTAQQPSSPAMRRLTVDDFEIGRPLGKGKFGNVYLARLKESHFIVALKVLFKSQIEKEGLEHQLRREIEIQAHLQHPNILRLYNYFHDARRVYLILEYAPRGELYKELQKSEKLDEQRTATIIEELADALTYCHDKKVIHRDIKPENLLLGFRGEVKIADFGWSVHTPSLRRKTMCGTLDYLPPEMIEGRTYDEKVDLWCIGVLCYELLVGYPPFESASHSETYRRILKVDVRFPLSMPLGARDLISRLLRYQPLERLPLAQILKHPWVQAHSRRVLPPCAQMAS

[15] = molecular target: T4, Aurora kinase C (Homo sapiens); conditions: at 1 µM
[16] = molecular target: Serine/threonine-protein kinase 10 (Homo sapiens) (UniProt O94804); conditions: at 0.1 µM
Chain of Serine/threonine-protein kinase 10 (Homo sapiens) (O94804 whole entry, looked up): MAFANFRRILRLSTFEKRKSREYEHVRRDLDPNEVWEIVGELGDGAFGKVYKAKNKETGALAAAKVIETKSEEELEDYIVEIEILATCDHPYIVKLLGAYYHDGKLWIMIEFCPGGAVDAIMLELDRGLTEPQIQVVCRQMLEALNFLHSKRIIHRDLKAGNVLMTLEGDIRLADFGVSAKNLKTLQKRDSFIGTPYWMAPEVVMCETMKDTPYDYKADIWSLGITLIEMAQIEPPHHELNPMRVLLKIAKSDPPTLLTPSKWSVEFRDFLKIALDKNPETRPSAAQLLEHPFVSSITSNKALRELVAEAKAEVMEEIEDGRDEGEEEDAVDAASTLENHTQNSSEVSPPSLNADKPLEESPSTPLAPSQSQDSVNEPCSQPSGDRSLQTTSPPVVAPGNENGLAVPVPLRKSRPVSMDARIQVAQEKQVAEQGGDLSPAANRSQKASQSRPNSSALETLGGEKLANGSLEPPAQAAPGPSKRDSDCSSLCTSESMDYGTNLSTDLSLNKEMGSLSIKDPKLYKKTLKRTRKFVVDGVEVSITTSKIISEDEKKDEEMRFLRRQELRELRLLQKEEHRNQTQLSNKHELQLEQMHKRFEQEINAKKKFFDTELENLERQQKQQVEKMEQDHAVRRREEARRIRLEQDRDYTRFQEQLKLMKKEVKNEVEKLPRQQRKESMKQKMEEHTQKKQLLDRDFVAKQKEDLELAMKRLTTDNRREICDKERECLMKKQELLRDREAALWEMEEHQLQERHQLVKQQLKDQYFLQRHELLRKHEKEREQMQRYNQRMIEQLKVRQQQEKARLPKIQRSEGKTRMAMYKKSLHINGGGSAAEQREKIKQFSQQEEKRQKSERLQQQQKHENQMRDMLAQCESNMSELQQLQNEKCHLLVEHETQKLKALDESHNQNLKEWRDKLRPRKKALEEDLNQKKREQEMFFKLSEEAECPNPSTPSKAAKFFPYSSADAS

[17] = molecular target: Serine/threonine-protein kinase 10 (Homo sapiens) (UniProt O94804); conditions: at 1 µM
[18] = molecular target: T5, Mitogen-activated protein kinase kinase kinase kinase 2 (Homo sapiens) (UniProt Q12851); conditions: at 0.1 µM
T5 sequence (whole entry): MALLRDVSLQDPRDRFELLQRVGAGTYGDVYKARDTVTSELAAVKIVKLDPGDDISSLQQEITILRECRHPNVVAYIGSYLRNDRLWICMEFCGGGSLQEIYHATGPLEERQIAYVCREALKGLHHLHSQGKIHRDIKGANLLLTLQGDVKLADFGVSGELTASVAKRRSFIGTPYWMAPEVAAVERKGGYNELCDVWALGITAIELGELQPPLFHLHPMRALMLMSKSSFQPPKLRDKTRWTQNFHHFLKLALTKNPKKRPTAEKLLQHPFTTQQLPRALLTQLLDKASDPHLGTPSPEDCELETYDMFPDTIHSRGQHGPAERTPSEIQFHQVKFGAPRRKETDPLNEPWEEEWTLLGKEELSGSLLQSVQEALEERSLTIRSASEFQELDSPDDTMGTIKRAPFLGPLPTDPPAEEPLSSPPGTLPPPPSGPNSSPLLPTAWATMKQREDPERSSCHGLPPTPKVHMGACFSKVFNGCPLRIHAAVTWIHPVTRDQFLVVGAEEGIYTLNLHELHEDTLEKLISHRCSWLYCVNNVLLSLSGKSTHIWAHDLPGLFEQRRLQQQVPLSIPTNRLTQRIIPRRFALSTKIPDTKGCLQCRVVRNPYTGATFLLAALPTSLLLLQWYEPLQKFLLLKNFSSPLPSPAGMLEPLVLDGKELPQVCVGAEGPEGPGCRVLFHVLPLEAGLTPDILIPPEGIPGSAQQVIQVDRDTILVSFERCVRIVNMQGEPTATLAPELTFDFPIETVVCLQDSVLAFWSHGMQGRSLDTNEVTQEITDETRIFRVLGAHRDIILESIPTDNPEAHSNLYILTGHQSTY

[19] = molecular target: T5, Mitogen-activated protein kinase kinase kinase kinase 2 (Homo sapiens); conditions: at 1 µM
[20] = molecular target: Mitogen-activated protein kinase kinase kinase kinase 4 (Homo sapiens) (UniProt O95819); conditions: at 0.1 µM

Chain of BDNF/NT-3 growth factors receptor (Homo sapiens) (Q16620 32-822 limits assumed): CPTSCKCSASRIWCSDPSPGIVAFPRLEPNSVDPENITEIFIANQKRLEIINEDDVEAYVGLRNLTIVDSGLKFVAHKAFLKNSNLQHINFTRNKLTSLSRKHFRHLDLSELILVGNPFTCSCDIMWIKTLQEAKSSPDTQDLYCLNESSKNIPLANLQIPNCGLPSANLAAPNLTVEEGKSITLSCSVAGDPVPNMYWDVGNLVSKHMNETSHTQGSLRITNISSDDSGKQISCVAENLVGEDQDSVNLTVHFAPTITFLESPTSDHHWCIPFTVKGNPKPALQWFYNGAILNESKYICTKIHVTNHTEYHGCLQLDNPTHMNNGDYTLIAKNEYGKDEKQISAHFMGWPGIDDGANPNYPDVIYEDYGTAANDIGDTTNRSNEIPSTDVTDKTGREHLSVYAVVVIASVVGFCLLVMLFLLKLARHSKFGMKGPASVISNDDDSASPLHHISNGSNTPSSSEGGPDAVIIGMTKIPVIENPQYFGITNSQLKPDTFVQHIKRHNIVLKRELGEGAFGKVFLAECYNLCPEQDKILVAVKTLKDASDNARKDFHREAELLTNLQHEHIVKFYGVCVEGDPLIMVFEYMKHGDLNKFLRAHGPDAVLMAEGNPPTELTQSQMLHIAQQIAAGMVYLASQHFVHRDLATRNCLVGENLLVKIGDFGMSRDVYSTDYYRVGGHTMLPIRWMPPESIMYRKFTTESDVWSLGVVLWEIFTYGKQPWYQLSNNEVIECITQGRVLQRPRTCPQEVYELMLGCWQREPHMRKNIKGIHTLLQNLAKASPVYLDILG
Chain of High affinity nerve growth factor receptor (Homo sapiens) (P04629 33-796 limits assumed): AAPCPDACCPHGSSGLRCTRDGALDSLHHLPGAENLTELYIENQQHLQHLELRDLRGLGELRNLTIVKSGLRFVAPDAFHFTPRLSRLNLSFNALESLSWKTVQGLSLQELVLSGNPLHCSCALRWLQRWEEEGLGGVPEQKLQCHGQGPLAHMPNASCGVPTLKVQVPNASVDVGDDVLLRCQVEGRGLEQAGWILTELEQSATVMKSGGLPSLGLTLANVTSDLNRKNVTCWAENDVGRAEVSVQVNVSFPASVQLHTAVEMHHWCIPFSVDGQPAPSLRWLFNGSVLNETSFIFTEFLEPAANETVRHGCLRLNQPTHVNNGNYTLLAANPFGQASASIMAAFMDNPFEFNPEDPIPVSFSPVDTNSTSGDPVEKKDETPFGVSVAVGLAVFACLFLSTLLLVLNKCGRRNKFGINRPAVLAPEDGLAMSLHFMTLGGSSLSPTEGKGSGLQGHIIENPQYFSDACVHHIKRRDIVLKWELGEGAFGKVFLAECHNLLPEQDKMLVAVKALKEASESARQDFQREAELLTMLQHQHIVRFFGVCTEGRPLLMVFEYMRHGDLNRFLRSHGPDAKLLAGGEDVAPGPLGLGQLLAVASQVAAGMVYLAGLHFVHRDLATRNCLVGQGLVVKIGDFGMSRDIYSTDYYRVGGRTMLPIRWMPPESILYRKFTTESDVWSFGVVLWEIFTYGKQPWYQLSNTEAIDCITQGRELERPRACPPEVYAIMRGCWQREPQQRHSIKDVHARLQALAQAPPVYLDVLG

SMILES | inhibition [1] | inhibition [2] | inhibition [3] | inhibition [4] | inhibition [5] | inhibition [6] | inhibition [7] | inhibition [8] | inhibition [9] | inhibition [10] | inhibition [11] | inhibition [12] | inhibition [13] | inhibition [14] | inhibition [15] | inhibition [16] | inhibition [17] | inhibition [18] | inhibition [19] | inhibition [20]
NS(=O)(=O)c1ccc(N/N=C2\C(=O)Nc3ccc(-c4cnco4)cc32)cc1 | 36.1% | 9.38% | 46.4% | 13.3% | 51.9% | -3.23% | 0.12% | -0.2% | 52.8% | 1.82% | 33.1% | -2.59% | 1.73% | -3.12% | 11.5% | 2.55% | 8.33% | 1.49% | 4.85% | 65.1%
COc1cc(C)c(N(C)C(=O)CN(C)C)cc1Nc1nc(Nc2cccc(F)c2C(N)=O)c2cc[nH]c2n1 | 1.31% | 0.94% | -2.87% | 1.87% | -1.19% | -1.41% | -0.09% | 0.02% | 25.7% | -0.3% | -1.19% | -3.04% | -0.55% | -3.75% | 4.56% | 1.37% | 2.05% | 2.17% | 3.67% | 0.4%
CCS(=O)(=O)c1ccc(OC)c(Nc2ncc(-c3cccc(-c4ccccc4F)c3)o2)c1 | 26% | 7.74% | 39.2% | 7.3% | 39.5% | 5.11% | 31.2% | 1.51% | 3.52% | 0.79% | 15% | 3.23% | 3.48% | 0.45% | -0.17% | 2.05% | 15.4% | 1.69% | 2.38% | 2.34%
CCS(=O)(=O)c1ccc(OC)c(Nc2ncc(-c3ccccc3Cl)o2)c1 | 5.58% | 1.97% | 8.35% | 3.33% | 12.5% | 1.52% | 10.3% | -3.24% | 9.34% | 1.49% | 10.9% | -1.57% | 5.12% | 1.38% | -2.79% | 2.59% | 6.5% | 0.68% | 5.1% | 4.85%
C#Cc1cccc(Nc2ncnc3ccc(OCCCCNCCS(C)(=O)=O)cc23)c1 | 1.9% | 3.91% | 2.28% | 3.6% | 4.94% | 5.2% | 7.94% | -6.6% | 9.83% | -1.65% | -0.05% | -2.61% | 2.47% | -2.83% | -5.69% | 23.4% | 75.4% | 1.44% | 5.3% | 5.65%
COc1cc(N2CCN(C(C)C)CC2)ccc1Nc1nc(Nc2ccc(F)cc2C(=O)NC[C@@H](O)CO)c2cc[nH]c2n1 | 1.99% | 3.32% | 5.92% | 3.35% | 4.57% | -1.48% | -0.56% | -4.74% | 82% | -1.18% | -2.23% | -2.39% | 3.15% | -2.54% | -7.09% | 6.3% | 9.7% | 1.34% | 1.33% | 4.24%
Fc1ccc(-c2ncn(C3CCNCC3)c2-c2ccnc(Oc3ccc(F)c(F)c3)n2)cc1 | 3.11% | 3.23% | 3.93% | 2.87% | 4.23% | -5.36% | 0.03% | -3.58% | 14% | -0.65% | -0.3% | -1.34% | 1.81% | -2.62% | 4.92% | 4.63% | 8.33% | 1.35% | 3.76% | 9.16%
COc1cc2ncn(-c3cc(OCCc4ccccc4)c(C(N)=O)s3)c2cc1OC | 3.49% | 1.14% | 8.57% | 2.85% | 14.7% | 2.33% | 3.1% | -3.55% | 6.73% | 2.54% | 8.4% | 3.16% | 7.8% | 1.23% | 8.14% | 25% | 66.7% | 1.21% | 7.11% | 5.29%
CS(=O)(=O)CCNCc1ccc(-c2ccc3ncnc(Nc4ccc(OCc5ccccc5)c(Br)c4)c3c2)o1 | 0.51% | 3% | 4.04% | 2% | 1.45% | -5.68% | 2.31% | -5.11% | 10.2% | -1.23% | -1.79% | -1.52% | 3.89% | -3.26% | 1.56% | 8.55% | 16.4% | 0.72% | 0.4% | 3.17%
CCC(=O)Nc1ccc(C)c(-c2ccc(C(=O)NCC3CC3)cc2)c1 | 4.19% | 2.75% | 2.88% | 2.19% | 2.2% | 2.71% | 1.4% | -2.17% | 8.22% | 1.72% | 4.11% | -0.16% | 3.49% | -1.01% | 3.82% | 1.74% | 5.36% | 0.41% | 1.16% | 4.98%
C/C(Nc1ccc(S(N)(=O)=O)cc1)=C1/C(=O)Nc2ccccc21 | 38.3% | 14.1% | 61.8% | 17.4% | 87.1% | -0.52% | -0.74% | 1.41% | 35.7% | 2.21% | 37.8% | 8.07% | 48% | 7.34% | 85.7% | 0.97% | 9.28% | 1.58% | 17.7% | 44.9%
Fc1ccc(-c2c(-c3ccncc3)nc3n2CCS3)cc1 | -0.43% | 1.79% | -0.01% | 3.54% | 1.8% | -1.56% | 0.44% | -0.68% | 4.17% | -2.71% | 2.75% | -0.21% | 1.83% | -4.05% | -8.58% | -1.08% | 7.95% | 1.02% | 3.03% | 4.23%
